Bioassay records (PubChem BioAssay)
WT yeast gro inh = growth inhibition of WT yeast, mitochondrial fusion screen; mitochondrial fusion phenotypic screen, WT strain; inhibition, % at 10 µM; 190,000 tested, 2.1% active; AID 1362; in the data active means inhibition above about 58%; tested in S. cerevisiae
Lmaj promast = Leishmania major promastigote growth inhibition | Leishmania major promastigotes, resazurin fluorescence viability | inhibition, % at 10 µM | 200,000 tested, 9% active; in the data active means inhibition above about 50%;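 further: promastigotes grown with compound for 44 hours at 28 °C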
CHOP inhibitor = blocks CHOP induction under ER stress; inhibition, % at 10 µM; 220,000 tested, 3.8% active; CHO-K1 CHOP-promoter luciferase, tunicamycin-induced, 15-18 h;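 active means compounds that reduced the stress-induced luciferase reporter signal by more than about 70% of percent inhibition, limit read from the data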;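 further: 0% = tunicamycin plus vehicle and 100% = wells without tunicamycin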
RAM network inh = blocks the yeast RAM network; S. cerevisiae dse1pr::URA3 reporter, 5-FOA growth OD615, 2 d; analog-sensitive cbk1-as2 kinase mutant strain; inhibition, % at 50 µM; 190,000 tested, 1.8% active; AID 868;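 active means inhibition above a set limit, 3 SD over mean compound inhibition, cut at about 8.4% in these data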;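 further: 0% = DMSO-only wells with no growth and 100% = 10 µM 1-NA-PP1 full growth; inhibition rescues growth on 5-FOA so higher OD means more RAM inhibition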
Starred values were filed as active, the others as inactive; / = not tested or not shown. An excerpt weighted towards active compounds, which were near 13% of everything screened.

SMILES	WT yeast gro inh	Lmaj promast	CHOP inhibitor	RAM network inh
CCOC(=O)NN1C(=O)c2ccccc2NC1c1ccc(OC)c(OC)c1 (stereo unspecified)	5.0	-5.6	26.3	1.2
COc1ccc2nc(NC(=O)CSc3nc(C)cc(C)n3)sc2c1	9.6	51.1*	-1.2	2.0
COc1cccc(C(=O)COC(=O)c2ccc(NC(C)=O)cc2)c1	-4.0	80.6*	-12.8	-0.1
Cc1cc2n(n1)C(c1ccc3c(c1)OCO3)Nc1ccccc1-2 (stereo unspecified)	23.0	4.9	41.8	-0.1
Cc1ccc(-c2cc(Cc3ccccc3)c(=O)[nH]n2)cc1	/	/	3.9	/
COc1cc(S(=O)(=O)NCCN2CCOCC2)c(OC)cc1Cl	-3.1	-0.6	78.3*	1.8
CN1C2CCC1/C(=C\c1ccc(F)cc1)C(=O)/C2=C/c1ccc(F)cc1	-24.7	74.8*	29.0	1.9
OCCN1CCN(C(=S)NCCc2ccccc2)CC1	3.5	2.8	15.6	2.3
CCN(CC)CCCNC(=O)c1cc2nc3c(c(C(F)(F)F)n2n1)CCc1ccccc1-3	6.0	96.4*	20.5	2.8
O=C(N/N=C/c1ccc(Cl)cc1Cl)C1CCN(c2ncc(C(F)(F)F)cc2Cl)CC1	39.8	-4.0	96.0*	1.5
COc1ccc(-n2cnc3scc(-c4ccc(OC)c(OC)c4)c3c2=O)cc1	-5.9	-4.9	75.8*	4.2
Cc1ccc(N=Cc2c(O)ccc3ccccc23)cc1F	-7.3	2.3	-23.3	0.0
Nc1c(S(=O)(=O)c2cccs2)c2nc3ccccc3nc2n1Cc1cccs1	39.7	15.7	25.0	9.1*
Cc1cc(C)nc(Sc2ncnc(N)c2[N+](=O)[O-])n1	2.6	57.9*	101.7*	1.6
O=C(O)CNC(=S)N(Cc1ccccc1)Cc1cccs1	-0.1	-0.6	-2.0	2.4
C=CCN1C(=O)C(O)(CC(=O)c2ccc(OC)cc2OC)c2cc(Br)ccc21 (stereo unspecified)	6.8	73.8*	5.0	2.3
Cc1onc(-c2c(Cl)cccc2Cl)c1/C(N)=N/OC(=O)C1CC1	/	/	22.4	/
COc1cc(C(C[N+](=O)[O-])c2c(N)n(C)c(=O)n(C)c2=O)ccc1O (stereo unspecified)	-2.4	72.7*	5.6	-0.6
CSc1ccccc1NC(=O)CN(C)Cc1cc(=O)n2ccsc2n1	-9.2	0.9	-1.1	0.6
Cc1ccc(-n2nc3ccc(NC(=O)/C=C/c4ccco4)cc3n2)cc1	9.1	59.5*	48.9	1.4
O=C(CN1CCOCC1)Nc1scc2c1c(=O)oc1ccccc12	/	/	-44.0	/
CCOc1ccc(C2CC(c3cccc(C)c3)n3nc(N)nc3N2)cc1 (stereo unspecified)	3.0	13.8	-1.6	0.8
Cc1ccc(OCC(=O)N/N=C/c2cn(C)c3ccccc23)cc1	/	/	42.0	/
COCCCNc1nc2ccccc2nc1NS(=O)(=O)c1ccc(C)cc1C	/	/	22.6	/
COC(=O)c1ccc(OC(=O)CS(=O)c2ccccc2[N+](=O)[O-])cc1 (stereo unspecified)	0.5	-0.6	8.8	-1.4
SMILES	WT yeast gro inh	Lmaj promast	CHOP inhibitor	RAM network inh
COc1ccc(N2CCN(C(=O)Cc3ccc(S(=O)(=O)N4CCOCC4)s3)CC2)cc1	3.0	23.9	-14.8	-0.7
c1ccc2c(C3=NNC(=NC4CC4)SC3)c[nH]c2c1	-2.7	96.8*	13.0	0.4
Cc1cc2cc(CCNC(=O)C3c4ccccc4Oc4ccccc43)c(=O)[nH]c2cc1C	-5.1	-7.8	67.4	3.5
O=C(NCc1ccco1)c1cc2n(n1)C(C(F)(F)F)CC(c1ccc(Cl)c(Cl)c1)N2 (stereo unspecified)	7.8	-6.8	88.3*	2.6
CC1CC(C)CN(c2ncnc3c2cnn3Cc2ccc(Cl)cc2)C1 (stereo unspecified)	76.3*	8.9	65.2	2.1
Nc1nc(-c2ccc(Cl)cc2)cc(C(F)(F)F)n1	-6.9	-9.1	58.2	2.5
COc1cc(CNCCN2CCOCC2)ccc1OCc1cccc(Cl)c1	-4.2	95.5*	9.7	-0.1
COc1ccc(-c2cc(C(=O)NCCCn3ccnc3)no2)cc1OC	-8.1	61.1*	1.4	1.4
CC(C)CC(c1nnnn1CC1CCCO1)N1CCN(c2nc3ccccc3s2)CC1 (stereo unspecified)	28.8	91.4*	18.6	1.9
Oc1ccc(C[C@@H]2CNC(=S)N2CCCCC2CCCCC2)cc1	91.0*	20.7	-6.1	3.9
Cc1ccc(NC(=O)c2oc3ccccc3c2NC(=O)c2ccc3c(c2)OCO3)cc1	-6.7	21.7	-1.8	5.0
CCSc1nnc(COc2ccccc2)n1CC	/	/	9.3	/
Cc1ccc2cc(CN(Cc3ccc4c(c3)OCO4)Cc3nnnn3Cc3ccco3)c(=O)[nH]c2c1	15.6	76.7*	56.6	0.9
CC(C)(C)c1ccc(/C=N/OCC(=O)NCc2ccccc2)cc1	34.0	2.6	-15.9	3.8
